Results published in ChEMBL document CHEMBL2218924, “A broad activity screen in support of a chemogenomic map for kinase signalling research and drug discovery” (Biochem J, 2013).

Experiments:
[1] = target: T1, Ephrin type-B receptor 1 (Homo sapiens) (UniProt P54762); conditions: at 10 µM
T1 sequence (whole entry): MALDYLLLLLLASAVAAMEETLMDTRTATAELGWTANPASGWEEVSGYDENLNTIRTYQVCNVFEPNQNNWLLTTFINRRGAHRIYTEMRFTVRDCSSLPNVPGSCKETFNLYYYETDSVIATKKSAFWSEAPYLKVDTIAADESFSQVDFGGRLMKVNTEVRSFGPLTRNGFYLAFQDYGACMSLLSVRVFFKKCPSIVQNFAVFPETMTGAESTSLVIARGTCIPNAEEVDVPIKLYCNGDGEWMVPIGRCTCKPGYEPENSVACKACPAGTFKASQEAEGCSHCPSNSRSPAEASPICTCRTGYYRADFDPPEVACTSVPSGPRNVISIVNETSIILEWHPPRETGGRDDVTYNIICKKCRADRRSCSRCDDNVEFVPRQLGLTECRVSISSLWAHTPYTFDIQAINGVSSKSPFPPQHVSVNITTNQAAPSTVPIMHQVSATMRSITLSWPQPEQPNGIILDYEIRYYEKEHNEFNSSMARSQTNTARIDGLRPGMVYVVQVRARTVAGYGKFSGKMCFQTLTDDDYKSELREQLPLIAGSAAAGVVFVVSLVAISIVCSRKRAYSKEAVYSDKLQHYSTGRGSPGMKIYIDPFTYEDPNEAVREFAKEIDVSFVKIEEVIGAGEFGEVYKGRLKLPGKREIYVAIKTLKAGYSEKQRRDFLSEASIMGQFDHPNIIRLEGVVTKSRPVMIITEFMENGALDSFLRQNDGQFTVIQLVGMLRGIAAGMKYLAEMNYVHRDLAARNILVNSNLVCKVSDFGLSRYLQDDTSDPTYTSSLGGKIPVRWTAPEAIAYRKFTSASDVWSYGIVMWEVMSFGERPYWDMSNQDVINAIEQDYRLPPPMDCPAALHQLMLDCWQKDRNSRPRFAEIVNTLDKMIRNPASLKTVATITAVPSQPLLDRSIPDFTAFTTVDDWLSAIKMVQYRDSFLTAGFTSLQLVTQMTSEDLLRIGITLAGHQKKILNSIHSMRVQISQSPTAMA

[2] = target: T2, Ephrin type-B receptor 2 (Homo sapiens) (UniProt P29323); conditions: at 1 µM
T2 sequence (whole entry): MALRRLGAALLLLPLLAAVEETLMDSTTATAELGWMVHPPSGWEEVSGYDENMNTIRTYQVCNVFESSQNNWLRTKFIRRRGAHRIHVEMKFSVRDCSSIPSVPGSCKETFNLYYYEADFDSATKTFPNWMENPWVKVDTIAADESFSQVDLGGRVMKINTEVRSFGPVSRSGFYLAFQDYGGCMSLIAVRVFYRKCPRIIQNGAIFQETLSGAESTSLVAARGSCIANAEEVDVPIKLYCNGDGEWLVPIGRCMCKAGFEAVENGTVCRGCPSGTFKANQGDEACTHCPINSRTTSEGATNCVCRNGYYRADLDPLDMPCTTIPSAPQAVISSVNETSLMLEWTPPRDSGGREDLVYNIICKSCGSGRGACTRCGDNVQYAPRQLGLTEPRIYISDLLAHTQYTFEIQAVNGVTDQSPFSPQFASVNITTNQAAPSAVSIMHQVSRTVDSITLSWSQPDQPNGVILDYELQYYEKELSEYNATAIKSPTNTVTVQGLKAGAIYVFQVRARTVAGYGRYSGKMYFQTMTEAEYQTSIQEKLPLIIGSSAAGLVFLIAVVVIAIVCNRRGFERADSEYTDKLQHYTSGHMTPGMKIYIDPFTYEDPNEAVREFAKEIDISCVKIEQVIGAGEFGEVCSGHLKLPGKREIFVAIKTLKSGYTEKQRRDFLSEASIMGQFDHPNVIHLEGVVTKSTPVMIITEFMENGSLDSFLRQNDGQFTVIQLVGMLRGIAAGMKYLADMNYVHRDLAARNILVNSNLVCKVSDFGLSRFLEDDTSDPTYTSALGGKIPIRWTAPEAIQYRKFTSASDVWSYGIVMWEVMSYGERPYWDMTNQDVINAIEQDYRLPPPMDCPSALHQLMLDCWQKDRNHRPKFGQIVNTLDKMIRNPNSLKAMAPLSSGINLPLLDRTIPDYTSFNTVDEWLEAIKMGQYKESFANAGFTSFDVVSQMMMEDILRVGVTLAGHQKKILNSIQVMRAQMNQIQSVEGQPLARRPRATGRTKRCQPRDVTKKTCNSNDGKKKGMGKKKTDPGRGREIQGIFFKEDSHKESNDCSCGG

[3] = target: T2, Ephrin type-B receptor 2 (Homo sapiens); conditions: at 10 µM
[4] = target: T3, Ephrin type-B receptor 3 (Homo sapiens) (UniProt P54753); conditions: at 1 µM
T3 sequence (whole entry): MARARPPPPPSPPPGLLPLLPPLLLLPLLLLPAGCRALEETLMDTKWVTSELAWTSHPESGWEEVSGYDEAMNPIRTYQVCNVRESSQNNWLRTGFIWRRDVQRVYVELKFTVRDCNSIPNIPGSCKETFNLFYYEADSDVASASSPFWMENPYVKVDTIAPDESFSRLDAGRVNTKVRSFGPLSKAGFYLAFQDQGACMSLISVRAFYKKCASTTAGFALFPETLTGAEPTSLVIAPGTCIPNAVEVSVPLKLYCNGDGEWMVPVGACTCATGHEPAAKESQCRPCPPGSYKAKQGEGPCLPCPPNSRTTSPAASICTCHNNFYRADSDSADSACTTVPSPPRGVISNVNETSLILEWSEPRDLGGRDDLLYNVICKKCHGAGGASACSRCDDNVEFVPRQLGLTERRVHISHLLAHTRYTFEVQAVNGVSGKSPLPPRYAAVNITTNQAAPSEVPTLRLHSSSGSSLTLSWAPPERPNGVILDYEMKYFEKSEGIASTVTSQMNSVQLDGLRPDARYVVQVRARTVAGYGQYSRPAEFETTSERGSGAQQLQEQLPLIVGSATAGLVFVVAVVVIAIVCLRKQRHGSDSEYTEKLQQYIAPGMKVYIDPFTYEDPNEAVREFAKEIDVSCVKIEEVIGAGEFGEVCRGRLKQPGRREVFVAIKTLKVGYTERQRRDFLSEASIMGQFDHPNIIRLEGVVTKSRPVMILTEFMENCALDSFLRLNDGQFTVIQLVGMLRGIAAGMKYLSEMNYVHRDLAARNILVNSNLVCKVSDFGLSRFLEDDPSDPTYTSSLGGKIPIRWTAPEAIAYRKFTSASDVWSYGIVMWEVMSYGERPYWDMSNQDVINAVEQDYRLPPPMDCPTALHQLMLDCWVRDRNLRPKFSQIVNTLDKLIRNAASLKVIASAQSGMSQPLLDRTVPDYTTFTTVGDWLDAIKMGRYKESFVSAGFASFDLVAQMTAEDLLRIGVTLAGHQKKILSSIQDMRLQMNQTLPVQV

[5] = target: T3, Ephrin type-B receptor 3 (Homo sapiens); conditions: at 10 µM
[6] = target: T4, Ephrin type-B receptor 4 (Homo sapiens) (UniProt P54760); conditions: at 1 µM
T4 sequence (whole entry): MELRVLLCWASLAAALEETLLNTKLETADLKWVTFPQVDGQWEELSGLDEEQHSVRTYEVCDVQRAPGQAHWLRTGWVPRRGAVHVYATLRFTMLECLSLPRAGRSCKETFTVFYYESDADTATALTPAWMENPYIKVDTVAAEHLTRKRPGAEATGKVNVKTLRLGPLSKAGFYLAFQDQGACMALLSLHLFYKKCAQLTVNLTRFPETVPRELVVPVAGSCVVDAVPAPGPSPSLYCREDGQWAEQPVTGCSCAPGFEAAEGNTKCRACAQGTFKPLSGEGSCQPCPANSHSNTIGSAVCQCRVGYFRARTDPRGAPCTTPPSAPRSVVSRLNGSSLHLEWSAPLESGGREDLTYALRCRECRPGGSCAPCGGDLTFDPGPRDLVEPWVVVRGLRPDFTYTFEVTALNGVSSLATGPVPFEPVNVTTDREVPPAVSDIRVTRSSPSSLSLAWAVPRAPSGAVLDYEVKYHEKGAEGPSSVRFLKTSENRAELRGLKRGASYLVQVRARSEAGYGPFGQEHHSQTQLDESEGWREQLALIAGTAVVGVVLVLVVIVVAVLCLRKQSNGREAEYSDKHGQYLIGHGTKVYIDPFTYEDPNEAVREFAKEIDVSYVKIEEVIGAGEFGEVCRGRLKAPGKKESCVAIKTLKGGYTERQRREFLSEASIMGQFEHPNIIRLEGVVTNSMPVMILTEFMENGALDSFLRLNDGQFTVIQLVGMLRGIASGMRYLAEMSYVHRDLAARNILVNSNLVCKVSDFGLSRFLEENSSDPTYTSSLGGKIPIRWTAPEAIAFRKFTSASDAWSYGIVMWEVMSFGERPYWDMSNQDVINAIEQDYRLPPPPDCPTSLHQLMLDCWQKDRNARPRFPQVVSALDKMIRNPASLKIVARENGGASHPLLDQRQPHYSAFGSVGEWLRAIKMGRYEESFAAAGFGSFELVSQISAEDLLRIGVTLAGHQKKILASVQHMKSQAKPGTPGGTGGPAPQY

[7] = target: T4, Ephrin type-B receptor 4 (Homo sapiens); conditions: at 10 µM
[8] = target: Receptor tyrosine-protein kinase erbB-4 (Homo sapiens) (UniProt Q15303); conditions: at 1 µM
Chain of Receptor tyrosine-protein kinase erbB-4 (Homo sapiens) (Q15303 whole entry): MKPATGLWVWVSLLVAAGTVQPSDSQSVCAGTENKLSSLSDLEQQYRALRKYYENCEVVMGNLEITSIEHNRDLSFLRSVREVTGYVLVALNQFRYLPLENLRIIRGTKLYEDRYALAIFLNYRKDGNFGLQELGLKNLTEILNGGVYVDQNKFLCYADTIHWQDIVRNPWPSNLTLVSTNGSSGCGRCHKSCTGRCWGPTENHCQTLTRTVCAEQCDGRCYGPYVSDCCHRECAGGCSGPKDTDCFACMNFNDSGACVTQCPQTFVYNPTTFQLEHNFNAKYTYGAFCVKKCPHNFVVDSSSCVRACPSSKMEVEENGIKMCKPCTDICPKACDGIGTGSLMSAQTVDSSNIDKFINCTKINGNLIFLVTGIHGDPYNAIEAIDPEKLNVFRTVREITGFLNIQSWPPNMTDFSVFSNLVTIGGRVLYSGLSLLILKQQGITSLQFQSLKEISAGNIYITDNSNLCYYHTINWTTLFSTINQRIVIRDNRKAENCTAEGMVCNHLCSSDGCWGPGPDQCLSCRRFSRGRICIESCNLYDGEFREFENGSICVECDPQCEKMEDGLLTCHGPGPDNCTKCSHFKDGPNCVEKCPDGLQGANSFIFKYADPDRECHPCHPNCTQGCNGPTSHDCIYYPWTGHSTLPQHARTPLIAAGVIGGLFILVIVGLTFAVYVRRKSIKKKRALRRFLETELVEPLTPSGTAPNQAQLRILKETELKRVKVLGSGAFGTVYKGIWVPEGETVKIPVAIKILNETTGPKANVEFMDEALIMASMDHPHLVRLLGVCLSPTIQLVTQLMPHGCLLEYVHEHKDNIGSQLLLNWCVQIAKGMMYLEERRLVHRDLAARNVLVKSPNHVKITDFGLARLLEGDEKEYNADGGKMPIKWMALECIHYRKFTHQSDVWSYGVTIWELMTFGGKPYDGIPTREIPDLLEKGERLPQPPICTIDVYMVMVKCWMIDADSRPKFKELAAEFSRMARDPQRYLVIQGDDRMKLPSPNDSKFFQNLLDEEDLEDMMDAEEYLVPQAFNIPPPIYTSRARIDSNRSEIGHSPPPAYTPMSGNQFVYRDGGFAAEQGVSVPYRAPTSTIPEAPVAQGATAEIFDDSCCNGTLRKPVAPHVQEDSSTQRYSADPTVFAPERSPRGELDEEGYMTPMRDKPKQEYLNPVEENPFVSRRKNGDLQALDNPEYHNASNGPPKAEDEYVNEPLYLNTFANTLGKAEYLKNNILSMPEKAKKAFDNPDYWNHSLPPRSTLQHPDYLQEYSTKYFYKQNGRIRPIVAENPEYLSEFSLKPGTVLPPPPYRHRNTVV

[9] = target: Receptor tyrosine-protein kinase erbB-4 (Homo sapiens) (UniProt Q15303); conditions: at 10 µM
[10] = target: Focal adhesion kinase 1 (Homo sapiens) (UniProt Q05397); conditions: at 1 µM
Chain of Focal adhesion kinase 1 (Homo sapiens) (Q05397 2-1052 limits assumed): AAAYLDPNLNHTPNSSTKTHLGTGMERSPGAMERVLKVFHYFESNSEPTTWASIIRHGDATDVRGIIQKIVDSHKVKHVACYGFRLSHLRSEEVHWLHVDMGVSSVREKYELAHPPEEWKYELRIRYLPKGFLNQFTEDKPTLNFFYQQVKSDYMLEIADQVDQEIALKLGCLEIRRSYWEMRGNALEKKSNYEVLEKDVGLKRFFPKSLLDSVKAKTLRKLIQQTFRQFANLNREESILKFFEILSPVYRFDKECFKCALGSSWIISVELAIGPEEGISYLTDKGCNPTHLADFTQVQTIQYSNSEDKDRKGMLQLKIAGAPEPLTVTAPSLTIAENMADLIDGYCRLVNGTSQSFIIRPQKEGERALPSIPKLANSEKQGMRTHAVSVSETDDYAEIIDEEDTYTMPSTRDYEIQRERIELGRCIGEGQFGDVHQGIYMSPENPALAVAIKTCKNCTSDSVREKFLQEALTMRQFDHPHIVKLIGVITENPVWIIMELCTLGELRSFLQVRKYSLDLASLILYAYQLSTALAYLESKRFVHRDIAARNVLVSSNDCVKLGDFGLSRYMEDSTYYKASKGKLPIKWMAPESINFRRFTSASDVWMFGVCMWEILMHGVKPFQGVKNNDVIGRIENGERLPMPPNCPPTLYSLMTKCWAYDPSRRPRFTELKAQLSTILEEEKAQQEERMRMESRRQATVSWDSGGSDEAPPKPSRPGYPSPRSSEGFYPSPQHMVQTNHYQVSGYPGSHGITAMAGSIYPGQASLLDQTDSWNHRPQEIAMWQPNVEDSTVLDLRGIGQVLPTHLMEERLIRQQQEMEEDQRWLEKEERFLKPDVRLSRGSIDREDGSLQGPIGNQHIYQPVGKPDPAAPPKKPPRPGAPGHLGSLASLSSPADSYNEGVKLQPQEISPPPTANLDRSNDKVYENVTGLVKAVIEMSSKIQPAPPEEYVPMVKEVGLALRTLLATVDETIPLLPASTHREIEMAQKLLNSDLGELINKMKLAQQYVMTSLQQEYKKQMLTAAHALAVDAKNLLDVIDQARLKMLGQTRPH

CC(C)(C)n1nc(Cc2cccc3ccccc23)c2c(N)ncnc21
residual activity [1]: 0% | residual activity [2]: 3% | residual activity [3]: -1% | residual activity [4]: 112% (inactive) | residual activity [5]: 12% | residual activity [6]: 3% | residual activity [7]: -3% | residual activity [8]: 51% | residual activity [9]: 8% | residual activity [10]: 122%
